Screen size: about 16,000 compounds; about 5,100 (32%) were called active. Another 25% or so got no clear call; they are omitted. Calls follow the shape of the dose curve; as a rule, active = well fitted curve in the direction sought with a large enough effect; inconclusive = small, poorly fitted or top-dose-only effect, or effect the other way; inactive = no such curve, though single readings can be large or run the other way. Some of the results follow.
Target: Cytochrome P450 3A4 (Homo sapiens) (UniProt P08684)
Experiment: Cytochrome panel assay with activity outcomes
Details: recombinant CYP, pro-luciferin dealkylation, luminescence, p450-cyp3a4; series mostly up to 57.1 µM; activity, negative = inhibition: at the top concentration
% is scaled to controls: 0 for no effect and ±100 for the full control effect.

Cytochrome P450 3A4 (Homo sapiens), sequence (P08684 whole entry, looked up): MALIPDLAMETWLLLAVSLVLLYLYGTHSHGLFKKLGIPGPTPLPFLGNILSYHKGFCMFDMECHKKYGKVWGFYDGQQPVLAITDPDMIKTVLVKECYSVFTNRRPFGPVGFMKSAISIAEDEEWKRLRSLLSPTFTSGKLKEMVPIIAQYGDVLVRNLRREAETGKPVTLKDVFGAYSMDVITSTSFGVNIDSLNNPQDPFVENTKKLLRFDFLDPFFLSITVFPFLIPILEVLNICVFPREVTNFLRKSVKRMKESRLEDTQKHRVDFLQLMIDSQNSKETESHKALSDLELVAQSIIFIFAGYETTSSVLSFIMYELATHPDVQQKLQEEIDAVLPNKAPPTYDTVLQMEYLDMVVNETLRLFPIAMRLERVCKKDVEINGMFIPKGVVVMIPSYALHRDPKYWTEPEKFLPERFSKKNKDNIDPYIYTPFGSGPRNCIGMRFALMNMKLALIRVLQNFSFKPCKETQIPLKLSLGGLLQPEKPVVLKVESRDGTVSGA

activity, negative = inhibition, inactive:
CO[C@@H]1COC(=O)C/C=C\[C@@H](C)[C@H](OC)COC(=O)[C@@H](C)COC(=O)C/C=C\[C@H]1C -12.1% [at 11.4 µM], CN(c1ccc(C(=O)NCC2CCCO2)cc1)S(=O)(=O)c1ccccc1 (configuration not stated) 10.5%, CCn1c(=O)[nH]c2ccccc21 -7.93%, O=C(O)/C=C\C(=O)Nc1ncn[nH]1 -3.91% [at 11.4 µM], C[C@]12CC[C@H]3c4ccc(O)cc4CC[C@@H]3[C@H]1C/C(=N/O)[C@H]2O -4.59% [at 11.4 µM], O=C(O)[C@@H](S)[C@H](S)C(=O)O -14.7% [at 11.4 µM], COCC(=O)N1CCC2(CCCN(Cc3ccccc3)C2)CC1 -23.3%, CCCCC(=O)Nc1ccc(C(=O)NNC(=O)CCc2ccccc2)cc1 -12.2%, Cc1ccccc1C(=O)NNC(=O)c1ccc(F)cc1 -5.86%, Cc1ccc(-n2cc(C(=O)c3ccc4ccccc4c3O)cn2)cc1 -15.6%, c1ccc(CCc2nc(-c3ccccc3)no2)cc1 -24.8%, N=c1nc(N)nc(N)n1-c1ccc(S(N)(=O)=O)cc1 -8.91% [at 11.4 µM], COc1cc(CN2CCN(C(=O)CC(C)C)CC2)cc(OC)c1OC 3.38%, CSc1ccc2nnc(-c3cccc(F)c3)n2n1 0.102%, Cc1cc2c(s1)CCCCC(=O)N2 23.4%, O=c1c(-c2ccccc2)nc2cncnc2n1C1CC1 -32.8%, CCc1cc(C(=O)OC)c(NC(=O)CCCC(=O)O)s1 -11.2%, CN(C)/C=C/C(=O)c1ccc(F)cc1 -10.5%, Cc1nc2cccc([N+](=O)[O-])c2n1CCCN(C)C -0.756% [at 11.4 µM], N=C(N)SCCCN -9.75% [at 11.4 µM], O=C1C2=CC[C@H]3C(=O)N(c4cccc(Oc5ccccc5)c4)C(=O)[C@@H]3[C@@H]2[C@H](O)[C@@H]2O[C@H]12 -4.92% [at 11.4 µM], CNc1ccnc(-c2ccccc2CN(C)C)n1 -20.8%, Cn1c(=O)c2c(nc(C(=N)SCC(=O)O)n2C)n(C)c1=O -27.7% [at 11.4 µM], CN(C/C=C\c1ccccc1)Cc1cccc2ccccc12 -6.8% [at 25.6 µM], CS(=O)(=O)N1CCC2(CCN(C(=O)Nc3cccc(C#N)c3)CC2)CC1 -0.782%, Cc1noc(C)c1C(=O)N1CCC2(CC1)CN(c1ccccc1)C2 25%, O=C(Nc1ccc2c(c1)OCCO2)C1CCN(C(=O)c2ccccc2)CC1 21.8%, O=C(O)CN(CCN(CC(=O)O)CC(=O)O)CC(=O)O.[Mn] 1.35% [at 11.4 µM], O=C(Cc1ccccc1)N/N=C/C=C/c1cccc([N+](=O)[O-])c1 -11.9%, Cc1ccc(-c2nc3ccccc3o2)cc1NC(=O)Cc1cccs1 28.9%, CCc1c(O)nc(SCC(=O)NC(C)(C)C)n(-c2ccccc2)c1=O -1.41% [at 2.29 µM], Cc1noc(C)c1C(=O)N1CCC[C@@]2(CCN(C(=O)NC(C)C)C2)C1 -17.5%, c1ccc(CN2CC[C@@H](CNc3ncnc4ccccc34)C2)cc1 -19.3% [at 11.4 µM], N#Cc1ccc(-c2ccc(F)cc2)nc1Oc1ccc(Cl)c(Cl)c1 -17.9%, Cc1nc(Sc2ccccc2)c(C#N)cc1-c1ccccc1 -21.7%, C[C@@H]1O[C@H](O[C@@H]2[C@H](C)O[C@H](O[C@@H]3[C@H](C)O[C@H](O[C@H]4CC[C@]5(C)[C@@H](CC[C@@H]6[C@H]5C[C@@H](O)[C@]5(C)[C@@H](C7=CC(=O)OC7)CC[C@]65O)C4)C[C@@H]3O)C[C@@H]2O)C[C@H](O)[C@@H]1O 0.67% [at 25.6 µM], O=C(O)/C(=C\c1ccc(O)cc1)c1cccc2ccccc12 -2.12% [at 11.4 µM], COc1cc(-c2ccc(=O)[nH]n2)ccc1OC(F)F -15.5% [at 25.6 µM], Nc1nc(Nc2ccccc2)nc2c1ncn2[C@@H]1O[C@@H](CO)[C@H](O)[C@H]1O -18.5%, CC1=c2c(oc3cc(O)c(Nc4c(C)cc(O)cc4O)c(C)c23)=CC(=O)C1=Nc1c(C)cc(O)cc1O -19.4% [at 11.4 µM], Cc1nn(C(=O)CN2C(=O)c3ccccc3C2=O)c(C)c1Br 11.3%, COc1ccc(-c2nnc3n2N=C(C)CS3)cc1 -7.27%, CCOc1ccc(-c2nnc3ccc(SC)nn23)cc1 9.6%, C[N+]1(C)CCC[C@@H](OC(=O)C(O)(c2ccccc2)c2ccccc2)C1 -1.21% [at 25.6 µM], C=C1C=C(Br)C2(OCCCO2)[C@H]2OC12 (some centres not stated) -14.7% [at 11.4 µM], CCNC(=O)NC1(C(=O)Nc2ccc3c(c2)OCCO3)CCCCC1 -6.09%, O=C(O)c1nnsc1-c1csnn1 -19.7% [at 11.4 µM], CNc1csc(C)c(C)c1=O -19.3%, C[C@H](O/N=C1/[C@H]2O[C@@H]2[C@@H](O)[C@H]2[C@H]1CCn1c(=O)n(-c3ccccc3)c(=O)n12)c1cn([C@H]2COC[C@H]2O)nn1 -7.71% [at 11.4 µM], CC(=O)OCc1c(C(F)(F)F)nn(C)c1Sc1ccccc1 -22.5%, CC(=O)Nc1nc2ccccc2n1Cc1ccccc1 -25.3%, O=C(Nc1ccccc1)N1CCC2(CC1)CCN(C(=O)c1cnccn1)CC2 11.4%, COCC(=O)N1CCC[C@@]2(CCN(C(=O)Nc3ccccc3)C2)C1 -21.6%, CCOc1ccc(NC(=S)NC(=O)/C=C/c2ccc(C)cc2)c([N+](=O)[O-])c1 5.31%, CC(=O)NNC(=O)C(O)(c1ccccc1)c1ccccc1 -2.75%

AC50, active:
N#Cc1cccc(-c2nccc(-n3ccnc3)n2)c1 2.51 µM, Cc1nn(Cc2ccc(Cl)cc2)c(C)c1NC(=O)CSc1nc2c(c(C(F)(F)F)n1)CCc1ccccc1-2 3.16 µM, CCNc1ncc2nc(C)c(=O)n(Cc3cccc(OC)c3)c2n1 7.94 µM, Cc1cc(Br)ccc1NCc1ccccn1 15.8 µM, Cc1ccc(C(=O)C2=C(O)C(=O)N(CCCn3ccnc3)C2c2ccc(OC(C)C)cc2)o1 (configuration not stated) 7.94 µM, COc1ccc(CNC(=O)Cc2csc(Nc3nc(=S)[nH]c4ccccc34)n2)cc1 1.26 µM, Cc1cccc(CNc2ccnc(-c3ccccc3Cl)n2)c1 3.98 µM, COc1cc(-c2nc3ccccn3c2/N=C/c2ccccc2)ccc1O 7.08 µM, CS(=O)(=O)Nc1cccc(-c2nccc(-n3ccnc3)n2)c1 1.58 µM, Cc1ccc(N(C(=O)C(F)(F)F)C(C(=O)NC2CCCCC2)c2cccs2)cc1C (configuration not stated) 6.31 µM, COc1ccc(-c2noc(CCCC(=O)NCCc3ccccc3)n2)cc1OC 11.2 µM, Cc1cccc(CNc2nc(-c3ccc4c(c3)OCO4)nc3ccccc23)c1 0.398 µM, CCNc1ncc2nc(-c3cc(F)cc(F)c3)c(=O)n(-c3ccc(OC)cc3)c2n1 10 µM, CC(Sc1ccc2c(c1)OCCO2)C(=O)Nc1ncc(Cl)cc1Cl (configuration not stated) 14.1 µM, COC(=O)Cn1c(C(=O)N2CCCC2)cc2c1C[C@H]1CN(C(=O)c3ccccc3)[C@@](Cc3ccc(F)cc3)(C(=O)OC)[C@@H]21 3.16 µM, COc1ccc(/C=N/n2c(-c3cccs3)n[nH]c2=S)cc1 8.91 µM, Cc1ccccc1OCCNC(=O)c1ccccc1Sc1ccccc1C#N 14.1 µM, COc1ccc([N+](=O)[O-])cc1NC(=O)CC(C)c1ccccc1 (configuration not stated) 7.08 µM, CCCCn1c(SCC(N)=O)nc2ccc(N3CCOCC3)cc2c1=O 10 µM, COc1ccc(NC(=O)C2CCN(C(=O)c3cccs3)CC2)c(OC)c1 28.2 µM, Cc1[nH]n(-c2ccccc2)c(=O)c1CCOC(=O)c1cccc(C(F)(F)F)c1 3.16 µM, Cc1nnc(SCC(=O)N2CC(=O)Nc3ccccc32)n1Cc1ccccc1 7.94 µM, O=C(CSCc1ccccc1)Nc1cccc(C(=O)Nc2ccccc2C(=O)O)c1 14.1 µM, C=CCNC(=O)/C(=C\C=C\c1ccccc1)NC(=O)c1ccc(OCCCC)cc1 8.91 µM, Cc1ccc(C2=Nc3ccccc3S[C@@H](c3cccc([N+](=O)[O-])c3)C2)cc1 3.98 µM, CCOc1ccccc1Nc1nc(-c2sc(NC(=O)c3ccccc3)nc2C)cs1 7.94 µM, COC(=O)[C@@]1(Cc2ccccc2)[C@H]2c3cc(C(=O)N(C)C)n(Cc4c(CO)[nH]cc(C)c4=O)c3C[C@H]2CN1C(=O)c1ccccc1 1.58 µM, COc1cccc(-c2cc(NCc3cccnc3)ncn2)c1 3.98 µM, c1ccc2c(N3CCOCC3)nc(-c3ccoc3)nc2c1 6.31 µM, O=c1[nH]c(SCc2c(Cl)c(Cl)c(Cl)c(Cl)c2Cl)nc(=S)[nH]1 3.16 µM, O=Nc1c(O)n(Cc2ccc(Cl)cc2)c2ccccc12 17.8 µM, CCCc1cc(C(=O)Cc2nc3ccccc3s2)c(O)cc1O 12.6 µM, C/C(CCN1CCCCc2nc(C)c(C)cc21)=N\O[C@@H](C)CN1CCCc2nc(C)c(C)cc21 3.16 µM, CN(C)c1cc2c(Nc3ccc4c(cnn4Cc4ccccc4)c3)ncnc2cn1 5.01 µM, COc1ccc(-n2c(CNC(=O)c3cc(OC)c(OC)c(OC)c3)n[nH]c2=S)cc1 7.94 µM, COc1cccc(Cn2c(=O)c(-c3cccs3)nc3cnc(OC)nc32)c1 3.98 µM, COc1ccccc1CCn1c(=O)c(-c2cccs2)nc2cncnc21 3.16 µM, COc1ccc(CNc2ncnc3ccc(-c4ccoc4)cc23)c(OC)c1 3.16 µM, Cc1ccc(CNC(=O)C2(NC(=O)Nc3ccc(C)cc3)CCCCC2)cc1 2.51 µM, Cc1noc(C)c1C(=O)N1CCC[C@@]2(CCN(c3ccccc3)C2)C1 5.01 µM, C=C(C)[C@H]1CC=C(C)/C(=N/NC(=O)CNc2ccccc2OC)C1 10 µM, COC(=O)[C@@]1(Cc2ccc(F)cc2)[C@H]2c3cc(C(=O)N(C)C)n(Cc4ccc(C(F)(F)F)nc4)c3C[C@H]2CN1C(=O)c1ccccc1 1.26 µM, Cc1cccn2c(=O)c(/C=N/O)c(N3CCCC3)nc12 12.6 µM, O=C(CSc1nnc(-c2ccco2)n1-c1ccccc1)NCc1ccco1 15.8 µM, COc1ccccc1CNc1cc(-c2ccc(C(=O)N(C)C)cc2)ncn1 25.1 µM, COCCn1c(=O)c(-c2ccccc2)nc2cnc(Oc3ccc(OC)cc3)nc21 1 µM, Cc1cc(OCCn2cc(/C(N)=N/O)c3ccccc32)ccc1Cl 11.2 µM
